Assay outcomes: PubChem, The Scripps Research Institute Molecular Screening Center
GPR151 ag – human GPR151 activation | Q8TDV0 | PathHunter beta-arrestin GPR151 cells, luminescence | activation, % at 11.2 µM | 650,000 tested, 1% active; in the data active = activation above about 4.9%;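 also: 0% = median of compound wells and 100% = cells with positive control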
Target sequence (Q8TDV0 whole entry, looked up): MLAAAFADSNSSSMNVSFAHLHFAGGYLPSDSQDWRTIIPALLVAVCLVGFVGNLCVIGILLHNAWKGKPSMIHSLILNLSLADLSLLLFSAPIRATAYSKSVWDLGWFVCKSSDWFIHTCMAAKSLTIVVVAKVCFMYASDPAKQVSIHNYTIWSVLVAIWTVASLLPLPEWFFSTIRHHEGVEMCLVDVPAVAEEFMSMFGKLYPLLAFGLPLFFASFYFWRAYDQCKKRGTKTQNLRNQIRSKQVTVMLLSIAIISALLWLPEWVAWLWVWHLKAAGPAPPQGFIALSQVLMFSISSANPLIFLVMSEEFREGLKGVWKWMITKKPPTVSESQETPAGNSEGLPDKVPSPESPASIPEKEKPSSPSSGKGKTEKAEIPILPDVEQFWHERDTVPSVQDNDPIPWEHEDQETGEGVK
FBW7 act – activators of human E3 ligase FBW7. AlphaScreen FBW7–phospho-cyclin E peptide binding, activator screen. normalized activity (activation), % at 26.1 µM. 650,000 tested, 0.13% active. Q969H0; in the data active = normalized activity above about 1.9%;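 also: purified mutant Fbw7 with reduced substrate affinity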
TEAD-YAP inh – TEAD-YAP interaction inhibition. HEK-TIYL cells, TEAD-Gal4/YAP UAS-luciferase luminescence. inhibition, % at 9.12 µM. 640,000 tested, 1.4% active; in the data active = inhibition above about 32%;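 also: 0% = median of test compound wells and 100% = reference inhibitor wells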
MITF primary – human MITF inhibition, primary screen. inhibition, % at 2.6 µM. 650,000 tested, 0.91% active. AlphaScreen MITF homodimerization, bead proximity signal. O75030; in the data active = inhibition above about 50%;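 also: 0% = vehicle wells with protein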
GPR151 conf act – human GPR151 activation, confirmation screen; shares compounds with GPR151 ag; GPR151 PathHunter beta-arrestin cells, luminescence, 90 min; % of EA-reagent control over plate median; activation, % at 11.2 µM; 6,700 tested, under 10 active;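 active = mean percent activation across replicates above the confirmation screen cutoff of 4.91%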
GPR119 counter – activates human GPR119 in a GPR151 counter-screen. shares compounds with GPR151 ag. GPR119 PathHunter beta-arrestin cells, luminescence, 90 min; 0 = compound-well median, 100 = enzyme-acceptor control. activation, % at 11.2 µM. 6,700 tested, 0.3% active;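 active = mean percent activation in the counterscreen above 29.09%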;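 also: counterscreen on off-target GPR119 to flag nonselective hits from the GPR151 activator screen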
* = called active by the depositor; nt = no result given. Shown are actives, neighbours in structure and some others; about 3.4% of the full set was active somewhere.

SMILES	GPR151 ag	FBW7 act	TEAD-YAP inh	MITF primary	GPR151 conf act	GPR119 counter
COc1ccc(-c2cn3c(n2)sc2cc(C)ccc23)cc1	-1.8	0.3	24.2	-5.1	nt	nt
Cc1noc(C)c1CCC(=O)N1CCc2ccc(NC(=O)C3CCCO3)cc2C1 (stereo not drawn)	2.2	0.2	-15.5	10.7	nt	nt
COc1cccc(/C=C/C(=O)Nc2ccc3nc(N4CCCCC4)cc(C)c3c2)c1OC	5.4*	0.0	-16.8	0.2	0.6	10.4
O=C(c1ccccc1)c1ccc(C(=O)N2CCCCC2)o1	6.7*	0.0	-57.0	-5.8	-0.6	-6.8
O=C(COc1ccc(Cl)cc1)Nc1ccc(-c2cn3cccnc3n2)cc1	8.6*	22.5*	-4.8	-6.4	2.5	11.1
CC(C)=NNC(=O)c1ccc(Cl)cc1	11.6*	0.1	-34.5	7.2	0.2	1.8
CCOc1ccccc1N1CCN(C(=O)Nc2ccc(OC)c(OC)c2)CC1	7.8*	0.0	-1.4	-1.8	-1.1	-17.6
O=S(c1cc(Cl)cc(Cl)c1O)c1cc(Cl)cc(Cl)c1O	6.9*	0.0	-6.4	6.6	1.4	3.9
COc1ccc(CNc2nc3ccccc3n2CCN2CCOCC2)cc1OC	10.0*	0.0	-4.3	6.5	-0.2	3.9
CCOC(=O)n1nc(Cc2ccncc2)c2ccccc2c1=O	5.2*	-0.1	-0.8	12.4	0.5	7.2
CCNC(=O)/C(=C/c1cccc([N+](=O)[O-])c1)NC(=O)c1ccc(C)cc1	5.9*	0.8	-2.1	2.6	0.8	-2.0
CCCCN1/C(=C/c2cccc[n+]2C)Sc2cc(NC(C)=O)ccc21	1.0	0.3	6.4	25.6	nt	nt
COc1ccc(C2CC(=O)c3c([nH]c(C(=O)OCCOC(C)C)c3C)C2)cc1 (stereo not drawn)	0.6	0.0	3.2	9.7	nt	nt
CC(OC(=O)COc1ccc(C#N)cc1)C(=O)Nc1ncc(Cl)cc1Cl (stereo not drawn)	-0.2	0.1	-6.9	4.3	nt	nt
CCCNC(=O)CCc1nc(-c2ccccc2Cl)no1	-1.3	0.1	2.8	-2.7	nt	nt
Cc1ccc(OCCn2cc(/C=C3/C(=N)N4N=C(C(C)C)SC4=NC3=O)c3ccccc32)cc1	0.1	-0.1	-5.1	2.5	nt	nt
COc1ccc(CNC(=O)c2cnn3c2NC(c2ccc(OC)cc2)CC3C(F)(F)F)cc1 (stereo not drawn)	0.0	-0.2	-0.3	1.6	nt	nt
COc1cc(/C=C2\C(=O)ON=C2c2ccccc2)ccc1OCc1ccc(Cl)cc1	2.2	-0.1	-46.7	31.9	nt	nt
Cc1cccc(NC(=O)C(C)N2Cc3ccccc3C2=O)n1 (stereo not drawn)	2.0	0.0	5.2	4.9	nt	nt
O=C(CSc1nc2ccsc2c(=O)n1-c1cccc(Cl)c1Cl)c1ccc(Cl)cc1	-0.4	0.0	-8.8	-5.5	nt	nt
CC(C)CCn1c(-c2ccccc2)nc2ccccc21	8.6*	0.1	7.4	-10.9	0.4	0.9
O=Cc1cc(C(=O)O)cc2c1OCOC2	11.3*	-0.1	-3.9	-7.4	-1.0	-6.0
COc1ccc(CC(=O)N2CCC(CCC(=O)Nc3ccccc3)CC2)cc1	-0.6	-0.2	3.9	-1.5	nt	nt
CC(C)C[C@H]1C(=O)N2CCN(C(=O)c3cccc(F)c3F)C[C@@H]2C(=O)N1C	6.6*	0.9	3.2	11.3	0.3	14.1
COc1ccc(CNC(=O)CN(C)S(=O)(=O)c2ccc(Cl)cc2)cc1	5.4*	-0.1	4.3	13.2	-0.1	-4.8
SMILES	GPR151 ag	FBW7 act	TEAD-YAP inh	MITF primary	GPR151 conf act	GPR119 counter
COc1ccccc1NC(=O)NNC(=O)CN(C)S(=O)(=O)c1ccc(C)cc1	5.3*	0.2	7.8	4.2	0.2	4.1
O=C(N/N=C/c1cccc(OCc2ccccc2)c1)C1CC1	0.2	-0.1	3.0	5.4	nt	nt
O=C(c1cccc(Cl)c1)N1CCN(C2CCC(c3ccccc3)CC2)CC1 (stereo not drawn)	0.3	0.2	3.9	38.7	nt	nt
CCCCCOc1ccc(C(=O)Nc2c(C(N)=O)oc3ccccc23)cc1	4.9*	0.0	1.3	6.2	1.6	0.4
CC(C)(C)C#C/C=N/n1nnc(-c2ccccc2)n1	5.8*	-0.1	-2.8	8.0	-0.5	-4.3
Cn1nc(C(=O)OCC(=O)Nc2ccc(S(N)(=O)=O)cc2)c2ccccc2c1=O	-1.1	0.5	-5.1	15.5	nt	nt
OCc1cccc(-c2cnc3ccc(NCc4cccs4)nn23)c1	-0.9	-0.1	-1.4	12.4	nt	nt
Cc1ccc(C(C)C)c(OCC(=O)N/N=C/c2ccc[nH]2)c1	-0.9	0.1	-0.8	-9.5	nt	nt
